Our source for the outcome, Potency and max response values is PubChem BioAssay (NCATS).

Where “and” joins values, the source holds several entries; their conditions need not be identical. Identical values can stand only once. Values without a mark were called inactive. Inconclusive results are not listed. Calls of active or inactive are those of the source. Unless noted, calls follow the shape of the dose curve; as a rule, active = well fitted curve in the direction sought with a large enough effect; inconclusive = small, poorly fitted or top-dose-only effect, or another doubt; inactive = no such curve, though single readings can be large; an effect the other way counts as inactive or inconclusive. Peptide text beside a SMILES is read from it.

Assay [1] is described as follows: qHTS for compounds that reverse cellular toxicity of Amyloid beta (A-beta) peptide in yeast: LOPAC Validation Assay (AID 720559).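 Also: plate controls were DMSO for no effect and equimolar ferric chloride plus clioquinol rescue for full effect.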 In a few lines:
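Yeast expressing toxic A-beta grown with pinned compounds at 30 C for 48 hr. Growth measured as absorbance at 600 nm; data normalized to DMSO and to an equimolar FeCl3/clioquinol mixture as positive control.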

Assay [2] is described as follows: qHTS for Activators of Parkin Expression: LOPAC Validation Assay (NLuc Reporter) (AID 720572;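 also: 0% = DMSO and 100% = positive control compound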). The procedure, abridged:
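Neuronal cells with a Parkin promoter-driven FLuc/NLuc coincidence reporter were treated 24 h at 37 C in 7-point dose response (LOPAC). NLuc luminescence read after FLuc; signals normalized to DMSO and positive control (100%).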

Assay [3] is described as follows: qHTS for Activators of Parkin Expression: LOPAC Validation Assay (FLuc Reporter) (AID 720573;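 also: 0% = DMSO and 100% = positive control compounds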). In a few lines: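 Neuronal cell line stably expressing FLuc/NLuc coincidence reporter under the Parkin promoter, 1,500 cells/well, dosed 24 h after seeding in 7-point series for 24 h at 37 C. FLuc luminescence read; normalized to DMSO and positive control (100%).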
In assay [4] the target is T1, Hexokinase-4 (Homo sapiens) + Glucokinase regulatory protein (Homo sapiens) (UniProt P35557+Q14397). The experiment in a line: qHTS assay for inhibitors of recombinant human GCK-GKRP interaction: ADP-Glo assay (AID 743206).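 Also: plate controls were DMSO plus enzyme for no effect and no enzyme for full effect.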 The procedure, abridged: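 GST-GCK and FLAG-GKRP (15 nM each in the dispensed mix, with 2 uM S6P) react with 0.4 mM ATP and 5 mM glucose (final) in Hepes pH 7.6 for 60 min at room temperature. ADP is measured by ADP-Glo luminescence.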

Assay [5] deals with T1, Hexokinase-4 (Homo sapiens) + Glucokinase regulatory protein (Homo sapiens). Kind of assay: qHTS assay for inhibitors of recombinant human GCK-GKRP interaction: HTRF assay (AID 743207).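 Also: 0% = DMSO with GCK present and -100% = DMSO wells lacking GCK.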 In a few lines:
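HTRF binding of 5 nM GST-GCK and 5 nM FLAG-GKRP with 2 uM S6P in pH 7.1 Hepes buffer (MgCl2, KCl, DTT, Tween 20, BSA). Anti-FLAG XL665 and anti-GST donor added, 60 min at room temperature; 665/615 nm read, normalized to with- and without-GCK controls.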

Assay [6] in a line: qHTS assay for small molecule agonists of the antioxidant response element (ARE) signaling pathway measured by Nrf2-dependant transcriptional activity - cell viability counter screen (AID 720653; active = well fitted curve in the direction sought with a large enough effect in the repeat runs; an effect the other way counts as inactive or inconclusive; also: potency is read from the fitted curve at half-maximal effect; as to max response: % is scaled to controls: 0 for no effect and ±100 for the full control effect). The note with it: ARE-bla HepG2 viability, CellTiter-Glo ATP luminescence, 16 h; max response: stronger effect = lower value. In a few lines: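 ARE-bla HepG2 cells treated with compounds for 16 h at 37C; this counter screen measures viability as intracellular ATP by CellTiter-Glo luminescence after 30 min at room temperature.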

Assay [7] is described as follows: qHTS assay for small molecule antagonists of the retinoid-related orphan receptor gamma (ROR-gamma) signaling pathway - cell viability counter screen (AID 720652; active = well fitted curve in the direction sought with a large enough effect in the repeat runs; an effect the other way counts as inactive or inconclusive;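 also: CHO reporter cells with doxycycline-induced ROR-gamma expression; series mostly up to about 92 µM; compound exposure lasted 16 hr before ATP read; % is scaled to controls: 0 for no effect and ±100 for the full control effect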). The procedure, abridged: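 CHO cells carrying TET-inducible ROR and RORE-luciferase reporter, plated 5 hr, then dosed with compound plus doxycycline. After 16 hr at 37 C, viability read as intracellular ATP by CellTiter-Glo luminescence.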

Assay [8] in a line: qHTS assay for small molecule agonists of the antioxidant response element (ARE) signaling pathway measured by Nrf2-dependant transcriptional activity (AID 720636; active = well fitted curve in the direction sought with a large enough effect in the repeat runs; an effect the other way counts as inactive or inconclusive; also: potency is read from the fitted curve at half-maximal effect). In a few lines: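 HepG2 ARE-luc reporter line, 1% dialyzed FBS; 6 hr attachment at 37 C, compound pinned in, 16 hr at 37 C/5% CO2; ONE-Glo, 30 min RT, luminescence read.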
Assay [9] has as its target Arylsulfatase A (Homo sapiens) (UniProt P15289). The experiment in a line: qHTS screen for enhancers of Arylsulfatase A (ASA1): LOPAC Validation Assay (AID 720538). The procedure, abridged: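 SV40-transformed fibroblasts from an MLD patient (ASA-I179S) were treated with compound for 48 h at 37 C. They were then lysed with 0.5 mM pNCS substrate (final) for 14 h at room temperature and stopped with NaOH; signal read by fluorescence (Ex 525/Em 598 nm), with increase denoting enhanced activity.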

T1 sequence (P35557 whole entry, looked up): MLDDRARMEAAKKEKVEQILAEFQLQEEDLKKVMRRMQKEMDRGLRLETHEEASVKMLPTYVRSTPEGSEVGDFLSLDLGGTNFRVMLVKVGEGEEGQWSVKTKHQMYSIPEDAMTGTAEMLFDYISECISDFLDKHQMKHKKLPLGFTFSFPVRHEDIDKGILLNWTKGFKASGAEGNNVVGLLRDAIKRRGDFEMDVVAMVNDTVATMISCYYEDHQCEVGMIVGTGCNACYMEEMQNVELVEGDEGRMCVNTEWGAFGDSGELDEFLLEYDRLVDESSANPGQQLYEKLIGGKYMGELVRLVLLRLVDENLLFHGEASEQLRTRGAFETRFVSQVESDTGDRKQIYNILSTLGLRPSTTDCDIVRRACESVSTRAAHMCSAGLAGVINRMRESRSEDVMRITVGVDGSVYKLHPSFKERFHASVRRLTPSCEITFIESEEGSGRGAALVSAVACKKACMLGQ
T1 sequence (Q14397 whole entry, looked up): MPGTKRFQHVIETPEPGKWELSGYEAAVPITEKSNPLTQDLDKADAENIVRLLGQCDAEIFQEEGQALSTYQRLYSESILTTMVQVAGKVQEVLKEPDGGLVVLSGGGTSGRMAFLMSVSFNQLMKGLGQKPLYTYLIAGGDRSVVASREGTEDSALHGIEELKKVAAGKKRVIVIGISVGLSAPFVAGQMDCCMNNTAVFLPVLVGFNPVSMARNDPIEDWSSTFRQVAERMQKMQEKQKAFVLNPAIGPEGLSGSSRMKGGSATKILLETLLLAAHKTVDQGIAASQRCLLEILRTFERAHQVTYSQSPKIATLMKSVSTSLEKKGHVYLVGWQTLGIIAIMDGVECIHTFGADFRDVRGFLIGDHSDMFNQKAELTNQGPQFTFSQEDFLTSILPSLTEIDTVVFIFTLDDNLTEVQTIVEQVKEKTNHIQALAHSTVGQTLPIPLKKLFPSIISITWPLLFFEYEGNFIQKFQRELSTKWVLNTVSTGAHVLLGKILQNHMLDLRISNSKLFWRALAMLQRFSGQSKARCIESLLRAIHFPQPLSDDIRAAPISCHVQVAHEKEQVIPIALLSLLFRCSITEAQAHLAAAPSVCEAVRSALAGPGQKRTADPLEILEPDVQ
Chain of Arylsulfatase A (Homo sapiens) (P15289 whole entry, looked up): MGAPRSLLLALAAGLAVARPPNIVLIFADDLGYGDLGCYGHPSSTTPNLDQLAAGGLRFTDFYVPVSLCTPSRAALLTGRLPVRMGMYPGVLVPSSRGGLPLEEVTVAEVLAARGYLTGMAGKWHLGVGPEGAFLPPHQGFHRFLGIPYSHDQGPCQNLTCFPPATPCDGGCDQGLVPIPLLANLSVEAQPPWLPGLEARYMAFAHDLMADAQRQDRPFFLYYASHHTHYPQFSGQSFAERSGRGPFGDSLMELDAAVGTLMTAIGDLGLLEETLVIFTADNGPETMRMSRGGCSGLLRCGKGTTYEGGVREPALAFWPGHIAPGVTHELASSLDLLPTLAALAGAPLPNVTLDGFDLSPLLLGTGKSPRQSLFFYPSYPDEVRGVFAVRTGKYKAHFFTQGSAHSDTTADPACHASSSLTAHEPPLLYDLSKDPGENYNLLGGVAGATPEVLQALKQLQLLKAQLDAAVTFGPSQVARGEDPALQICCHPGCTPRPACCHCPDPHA

Take `O=c1c(O)c(-c2cc(O)c(O)c(O)c2)oc2cc(O)cc(O)c12`: the compound was classed as inactive in assay [1], in assay [2], in [4] and in [5]. Besides, the Potency result in [3] was “inactive”.
With `N[C@@H](Cc1cc(I)c(Oc2cc(I)c(O)c(I)c2)c(I)c1)C(=O)O`, the max response in [6] was -2.98%.
On to `Cc1cc(O)c2c(c1)C(=O)c1cc(O)cc(O)c1C2=O`, for which the call in [1], in assay [2], in assay [7], in [4] and in assay [5] was inactive. Besides, in assay [3], the Potency result is “inactive”.
As to `Cc1ccc(C)c(OCCCC(C)(C)C(=O)O)c1`, in assay [8], the Potency result was “inactive”. The result in assay [7] was inactive. Moreover, the max response in [6] is -1.19% and -0.256%.
In the case of `CN(C)c1ccc2nc3ccc(=[N+](C)C)cc-3sc2c1`, in [6], the Potency is 10 µM (active).
With `CCCc1cc(=O)[nH]c(=S)[nH]1`, the Potency result in assay [8] was “inactive”. Also, the compound was classed as inactive in assay [7]. Further, in [6], the max response was -7.93% and 7.26%.
Regarding `COc1cc2c(cc1OC)C1CC(=O)C(CC(C)C)CN1CC2` (stereo not given), the compound was classed as inactive in assay [1], in assay [2], in [4] and in assay [5]. In addition, the Potency result in assay [3] was “inactive”.
Take `NNc1nncc2ccccc12`: the Potency entry in assay [9] is “inactive”. Also, the result in assay [4] and in [5] was inactive.
With `CS(=O)(=O)OCCCCOS(C)(=O)=O`, the Potency result in [8] is “inactive”. Moreover, in assay [7], the call was inactive. For the same compound, the max response in [6] was -5.06% and -4.65% and 2.24%.
Take `COc1cc(OC)c(C(=O)CCCN2CCCC2)c(OC)c1`: the Potency entry in [8] is “inactive”. Further, the max response in [6] was -3.27%.
As for `O=C1c2c(O)cc(O)cc2OC(c2ccc(O)c(O)c2)C1O` (stereo not given), the compound was called inactive in [1], in assay [2], in assay [4] and in [5]. In addition, the Potency entry in assay [3] is “inactive”.
Consider `COC(=O)[C@H](Cc1ccccc1)NC(=O)[C@@H](N)CC(=O)O` (H-Asp-Phe-OMe), for which the Potency entry in assay [8] was “inactive”. For the same compound, in assay [7], the compound was classed as inactive. Besides, the max response in assay [6] is -13.7% and 2.98%.
Take `O=C1NC(=O)C(c2ccccc2[N+](=O)[O-])=C1Nc1ccc(O)c(Cl)c1`: the call in assay [1], in [2], in [4] and in assay [5] was inactive. Further, in [3], the Potency entry was “inactive”.
`CCCCC(CC)COC(=O)C(C#N)=C(c1ccccc1)c1ccccc1` (stereo not given): in assay [8], the Potency result is “inactive”. Also, the max response in [6] is -8.35%.
On to `COc1cc2nc(N3CCN(C(=O)C4CCCO4)CC3)nc(N)c2cc1OC` (stereo not given), for which the outcome in assay [1], in [2], in assay [4] and in assay [5] was inactive. The Potency result in [3] was “inactive”.
Take `c1ccc2[nH]c(-c3cscn3)nc2c1`: the call in assay [7] was inactive. The max response in assay [6] was -11.8% and -19.5%.
Consider `Nc1nc(OCc2ccccc2)c2[nH]cnc2n1`, for which the outcome in [1], in assay [2], in assay [4] and in assay [5] was inactive. In assay [3], the Potency entry was “inactive”.
Turning to `CNC[C@H](O)c1ccc(O)c(O)c1`, the compound was called inactive in assay [1], in assay [2], in assay [4] and in assay [5]. Besides, the Potency result in assay [3] and in assay [8] was “inactive” throughout. The max response in assay [6] was 4.44%.
For the compound `O=c1cc(N2CCOCC2)oc2c(-c3ccccc3)cccc12`, the Potency entry in assay [9] was “inactive”. For the same compound, the compound was classed as inactive in assay [1], in assay [4] and in assay [5].
As for `CC(=O)Nc1ccc(O)cc1`, the Potency entry in [8] was “inactive”. For the same compound, in assay [7], the compound was classed as inactive. Besides, in assay [6], the max response was -1.61% and -10.9%.
Turning to `Cc1c(OCC(F)(F)F)ccnc1CS(=O)c1nc2ccccc2[nH]1` (stereo not given), the Potency entry in assay [9] is “inactive”. The outcome in [2], in assay [4] and in assay [5] was inactive.
On to `NC(=NCc1ccccc1)NC(=O)c1nc(Cl)c(N)nc1N`, for which the outcome in assay [1], in assay [2], in assay [4] and in assay [5] was inactive. Besides, the Potency entry in [3] was “inactive”.
With `C[C@H](Cc1ccc(O)c(O)c1)[C@@H](C)Cc1ccc(O)c(O)c1`, the result in assay [1], in [4] and in assay [5] was inactive. The Potency result in assay [3] was “inactive”.
Regarding `Nc1ccc(S(N)(=O)=O)cc1`, the Potency entry in assay [8] is “inactive”. In assay [7], the outcome was inactive. The max response in assay [6] is 0.534%.
Turning to `COc1c2occc2cc2ccc(=O)oc12`, the max response in [6] is -6.22% and 0.264%.
Consider `O=C(c1ccccc1)c1ccc2n1CCC2C(=O)O` (stereo not given), for which, in [9], the Potency entry is “inactive”. In addition, the call in [1], in assay [2], in [4] and in [5] was inactive.
On to `CCc1nc(N)nc(N)c1-c1ccc(Cl)cc1`, for which the Potency entry in assay [8] is “inactive”. Further, the compound was called inactive in [7]. In addition, the Potency in assay [6] is 11.2 µM (active).
With `CCN(CC)C(=S)SSC(=S)N(CC)CC`, the Potency result in [9] was “inactive”. Moreover, in assay [1], the compound was classed as inactive. The Potency in [8] was 27.3 µM (active).
With `O=C1c2ccccc2-c2n[nH]c3cccc1c23`, the Potency entry in [9] was “inactive”. The compound was classed as inactive in assay [1], in [4] and in assay [5].
Take `CC(=O)N1CCN(c2ccc(OC[C@H]3CO[C@](Cn4ccnc4)(c4ccc(Cl)cc4Cl)O3)cc2)CC1`: the Potency entry in assay [9], in assay [3] and in assay [8] was “inactive” each time. The result in assay [2], in [4] and in [5] was inactive. Besides, the max response in [6] is -20.7%.
For `Oc1ccc2ccccc2c1SSc1c(O)ccc2ccccc12`, the compound was classed as inactive in assay [1], in [2], in [4] and in assay [5]. In assay [3], the Potency result was “inactive”.
In the case of `CC1(C)C(=O)N(CCN2CCC(C(=O)c3ccc(F)cc3)CC2)c2ccccc21`, the Potency entry in [9] and in assay [3] was “inactive” throughout. Further, the result in [1], in assay [2], in assay [4] and in assay [5] was inactive.
With `CC1(C)NC(=O)N(c2ccc([N+](=O)[O-])c(C(F)(F)F)c2)C1=O`, the compound was classed as inactive in assay [1], in assay [2], in assay [4] and in assay [5]. In addition, the Potency result in assay [3] and in assay [8] was “inactive” throughout. In addition, the max response in assay [6] was -27.8%.
